From PubChem BioAssay (NCI) come the findings set out here.

Test systems include RPMI-8226 leukemia; OVCAR-8 ovarian; OVCAR-5 ovarian; OVCAR-4 ovarian; SK-OV-3 ovarian; IGROV1 ovarian; OVCAR-3 ovarian; HS 578T breast; NCI/ADR-RES ovarian; T-47D breast; BT-549 breast; MDA-MB-435 melanoma; SW-620 colon; MCF7 breast; HCT-116 colon; KM12 colon; HCC-2998 colon.
Holding throughout (experiment): NCI-60 one-dose screen, 48 h (100 = growth as untreated, 0 = no growth, -100 = all killed)
Conditions in all cases: 10 µM unless noted

This is part of a sample that, as a whole, favours compounds with a hit. Of some 83,000 tested, about 20% had one in any assay.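 Interpretation: 100, growth as untreated; towards 0, rising growth inhibition; 0, no net growth; 0 to -100, cell death. Compounds scoring below 10 were considered active.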 A number with no mark means an inactive call. The source made the active and inactive calls.

With `CC1OC(O[C@@H]2[C@H](O)C(CO)OC(O[C@H]3COC(O[C@H]4CC[C@]5(C)[C@H]6CC[C@]78OC[C@@]9(CC[C@](C)(C=O)C[C@H]97)C(=O)C[C@@]8(C)[C@]6(C)CC[C@H]5C4(C)C)[C@@H](O)[C@@H]3O)[C@H]2OC2OC[C@@H](O)[C@@H](O)[C@@H]2O)[C@@H](O)[C@@H](O)[C@H]1O` (stereo partly specified), the growth is 101% with RPMI-8226 leukemia; 91.9% in the test on OVCAR-8 ovarian; 110% in the test with OVCAR-5 ovarian; 91.6% in the test with OVCAR-4 ovarian; 86.8% in the test on SK-OV-3 ovarian; 94.8% in the test on IGROV1 ovarian. Besides, the growth in the test on OVCAR-3 ovarian was 105%; in the test on HS 578T breast, 103%; in the test on NCI/ADR-RES ovarian it was 95.2%; with T-47D breast, 81.3%; with BT-549 breast it was 104%; in the test on MDA-MB-435 melanoma it was 105%. For the same molecule, the growth with SW-620 colon was 104%; in the test on MCF7 breast it was 87.7%; in the test on HCT-116 colon, 89.1%; in the test with KM12 colon it was 97%.

Consider `N#Cc1ccc(S(=O)(=O)Nc2ccc(-c3cnc(N)[nH]3)cc2)cc1`, for which the growth was 104% in the test on RPMI-8226 leukemia; 101% with OVCAR-8 ovarian; 98.9% in the test on OVCAR-5 ovarian; 104% in the test on OVCAR-4 ovarian; 106% in the test on SK-OV-3 ovarian; 108% in the test on IGROV1 ovarian. Further, the growth in the test on HS 578T breast is 98.3%; with NCI/ADR-RES ovarian, 102%; in the test with T-47D breast, 101%; in the test on BT-549 breast it was 107%; in the test with MDA-MB-435 melanoma it was 108%; in the test with SW-620 colon, 102%. For the same molecule, the growth was 90.7% with MCF7 breast, 107% in the test on HCT-116 colon, 105% in the test with HCC-2998 colon and 103% in the test on KM12 colon.

As to `Cc1ccccc1/C=C/c1nn2c(-c3ccoc3C)nnc2s1`, the growth in the test on RPMI-8226 leukemia was 91.4%; with OVCAR-8 ovarian, 97.1%; in the test with OVCAR-5 ovarian, 100%; in the test on OVCAR-4 ovarian, 99.6%; in the test on SK-OV-3 ovarian, 118%; in the test with IGROV1 ovarian, 107%. The growth was 111% with HS 578T breast; 93.7% in the test on NCI/ADR-RES ovarian; 90.5% with T-47D breast; 111% in the test with BT-549 breast; 96.3% in the test with MDA-MB-435 melanoma; 104% with SW-620 colon. The growth in the test on MCF7 breast was 83.9%; in the test on HCT-116 colon, 106%; in the test on HCC-2998 colon, 108%; in the test with KM12 colon it was 105%.

As for `Brc1cccc(/C=N/Nc2nc(N/N=C/c3cccc(Br)c3)nc(N3CCOCC3)n2)c1`, the growth in the test on RPMI-8226 leukemia was 34.2%; with OVCAR-8 ovarian, 37.4%; in the test on OVCAR-5 ovarian it was 72.4%; with OVCAR-4 ovarian it was 54.2%; with SK-OV-3 ovarian, 92.9%; with IGROV1 ovarian it was 42.8%. Also, the growth in the test on OVCAR-3 ovarian is 42.4%; in the test with HS 578T breast, 66.2%; with NCI/ADR-RES ovarian it was 41.8%; with T-47D breast, 56.4%; with BT-549 breast, 52.7%; in the test on MDA-MB-435 melanoma, 33.4%. Moreover, the growth in the test with SW-620 colon is 24.7%; in the test with MCF7 breast, 22.1%; with HCT-116 colon, 21.2%; in the test with HCC-2998 colon, 31.5%; in the test with KM12 colon it was 30.3%.

Regarding `Cc1nn(-c2ccc(Br)cc2)c2nc(CCl)[nH]c(=O)c12`, the growth was -53.9% (active) in the test on RPMI-8226 leukemia; 102% with OVCAR-8 ovarian; 102% in the test with OVCAR-5 ovarian; 116% with OVCAR-4 ovarian; 106% in the test with SK-OV-3 ovarian; 97.4% in the test with IGROV1 ovarian. The growth is 116% with OVCAR-3 ovarian; 108% with HS 578T breast; 104% with NCI/ADR-RES ovarian; 91.5% with T-47D breast; 101% with BT-549 breast; 103% in the test with MDA-MB-435 melanoma. Moreover, the growth is 110% with SW-620 colon; 82.3% with MCF7 breast; 98.3% in the test on HCT-116 colon; 105% in the test with HCC-2998 colon; 83.6% in the test on KM12 colon.

Turning to `C/C(=C(/c1ccc(O)cc1)c1ccc(OCCN2CCCCCC2)cc1)c1ccccc1`, the growth is 2.14% (active) in the test on RPMI-8226 leukemia; 69.2% in the test with OVCAR-8 ovarian; 63.3% with OVCAR-5 ovarian; 68.4% with OVCAR-4 ovarian; 76.1% with SK-OV-3 ovarian; 61.9% in the test with IGROV1 ovarian. In addition, the growth was 44.3% with HS 578T breast; 65.6% with NCI/ADR-RES ovarian; 20.5% with T-47D breast; 61.1% with BT-549 breast; 52.4% in the test with MDA-MB-435 melanoma; -52.6% (active) in the test with SW-620 colon. Further, the growth was 10.2% with MCF7 breast, 28.2% in the test with HCT-116 colon, 34.8% in the test with HCC-2998 colon and 43.2% in the test on KM12 colon.

Take `COc1ccc(-c2cc(-c3ccc(Cl)cc3)nc3nc(N)nn23)cc1`: the growth was 108% in the test on RPMI-8226 leukemia; 99.1% in the test with OVCAR-8 ovarian; 101% in the test on OVCAR-5 ovarian; 102% in the test with OVCAR-4 ovarian; 119% with SK-OV-3 ovarian; 98.2% in the test on IGROV1 ovarian. The growth was 110% with OVCAR-3 ovarian; 109% with HS 578T breast; 102% with NCI/ADR-RES ovarian; 91.4% with T-47D breast; 92.3% with BT-549 breast; 102% with MDA-MB-435 melanoma. The growth was 104% in the test on SW-620 colon; 89.9% with MCF7 breast; 98.8% in the test on HCT-116 colon; 100% with HCC-2998 colon; 99.7% in the test on KM12 colon.

Consider `Cn1cc(-c2nn3cc(-c4cccnc4)nc3s2)c2cc(F)ccc21`, for which the growth in the test on RPMI-8226 leukemia was 93.9%; in the test with OVCAR-8 ovarian it was 81.8%; in the test with OVCAR-5 ovarian, 91.5%; in the test with OVCAR-4 ovarian, 104%; in the test with SK-OV-3 ovarian it was 77.4%; in the test on IGROV1 ovarian, 74.5%. Besides, the growth in the test with HS 578T breast was 84.6%; with NCI/ADR-RES ovarian, 75.7%; with T-47D breast it was 65%; in the test with BT-549 breast, 92%; in the test with MDA-MB-435 melanoma, 29.7%; with SW-620 colon it was 80.3%. The growth in the test on MCF7 breast was 37.8%; in the test on HCT-116 colon, 91%; in the test with HCC-2998 colon, 96.6%; with KM12 colon, 76.4%.
